# Laboratory results published in PubChem BioAssay (EPA / NIEHS).
# Activity calls are given as the source filed them. How the source made its calls: active means hit-call score of the fitted dose curve at least 0.9, where 1 is the maximum; inactive means score below 0.9.
# Read-out: Plasminogen activator inhibitor-1 (PAI1), SERPINE1 (gene 5054)
# Experiment: BSK_hDFCGF_PAI1: BioMAP Diversity Plus: hDFCGF Assay for Plasminogen activator inhibitor-1 (PAI1) Biomarker Activity (AID 2283066)
# Conditions: primary human foreskin fibroblasts; actives raise or lower the signal
# Method: BSK_hDFCGF is a cell-based, multiplexed-readout assay that uses foreskin fibroblast, a human skin primary cell, with measurements taken at 24 hours after chemical dosing in a 96-well plate.BSK_hDFCGF_PAI1 is an assay component measured in the BSK_hDFCGF assay. It measures PAI-1 antibody related to regulation of gene expression using ELISA technology.Data from the assay component BSK_hDFCGF_PAI1 was analyzed into 1 assay endpoint. This assay endpoint, BSK_hDFCGF_PAI1, was analyzed with bidirectional fitting relative to DMSO as the negative control and baseline of activity. Using a type of binding reporter, gain or loss-of-signal activity can be used to understand changes in the signaling as they relate to the gene SERPINE1. Furthermore, this assay endpoint can be referred to as a primary readout, because this assay has produced multiple assay endpoints where this one serves a signaling function. To generalize the intended target to other relatable targets, this assay endpoint is annotated to the cytokine intended target family, where the subfamily is plasmogen activator inhibitor.
# The levels of cell surface (or secreted, indicated by the prefix "s") biomarker endpoints were measured by ELISA. Overt cytotoxicity to cells in confluent adherent cultures (all systems other than the BT system) was assessed by measuring total protein levels using sulforhodamine B (SRB) staining in parallel cultures at the time of biomarker measurements, indicated as SRB endpoints. For proliferation assays for adherent cell types, individual cell types are cultured at sub-confluence and relative cell numbers quantified by SRB staining at time points optimized for each system (48 h: 3C and CASM3C systems; 72 h: BT and HDF3CGF systems; 96 h: SAg system). SRB was performed by staining cells with 0.1% SRB after fixation with 10% TCA and reading wells at 560 nm.Viability and proliferation of PBMC (T cells) was quantified by Alamar Blue reduction for the SAg and BT systems. For PBMC viability (referred to as PBMC Cytotoxicity within the assay endpoint names), cells were plated (75,000/well in a 96-well plate) and then chemical samples added for 1 h before addition of activators, SEB and TSST-1 (20 ng/mL final concentration each). Cells were incubated for 90 h. Then, Alamar Blue (20 uL/well) (Invitrogen, Cat DAL1100) was added for 6 h, and the plates were read with a fluorescence microplate reader at 546/580 nm (excitation/emission). For PBMC proliferation, cells were plated and activated as above but incubated for only 16 h prior to addition of Alamar Blue. Plates were read after 6 h.
SMILES,outcome,AC50
CC[C@H](C)C(=O)O[C@H]1C[C@H](O)C=C2C=C[C@H](C)[C@H](CC[C@@H](O)C[C@@H](O)CC(=O)O)[C@H]21,inactive,–
CCCCOC(=O)c1ccccc1,inactive,–
OC(O)(C(F)C(O)(O)C(F)(F)F)C(F)(F)F,inactive,–
OC[C@H]1O[C@@H]2O[C@H]3[C@H](O)[C@@H](O)[C@@H](O[C@H]4[C@H](O)[C@@H](O)[C@@H](O[C@H]5[C@H](O)[C@@H](O)[C@@H](O[C@H]6[C@H](O)[C@@H](O)[C@@H](O[C@H]7[C@H](O)[C@@H](O)[C@@H](O[C@H]1[C@H](O)[C@H]2O)O[C@@H]7CO)O[C@@H]6CO)O[C@@H]5CO)O[C@@H]4CO)O[C@@H]3CO,inactive,–
C[C@@H](Oc1ccc(CNC(=O)c2cccnc2Oc2ccc3c(c2)OCO3)c(F)c1)C(=O)O,inactive,–
NC(=O)N(O)[C@@H]1COc2cc(OCc3ccccc3)ccc21,inactive,–
O=S(=O)(O)c1ccc(N=Nc2c(O)ccc3cc(S(=O)(=O)O)ccc23)cc1,inactive,–
C=CCc1cc(S(=O)(=O)c2ccc(O)c(CC=C)c2)ccc1O,–,10.2 µM (active)
O=S1(=O)CCCO1,inactive,–
OC[C@H]1O[C@@](CO)(O[C@H]2O[C@H](CO)[C@@H](O)[C@H](O)[C@H]2O)[C@@H](O)[C@@H]1O,inactive,–
CC1(C)C(=O)N(Cl)C(=O)N1Cl,inactive,–
CCCCCCOC(=O)CC(CC(=O)OCCCCCC)(OC(=O)CCC)C(=O)OCCCCCC,inactive,–
COc1cc2c(c(OC)c1OC)-c1ccc(OC)c(=O)cc1[C@@H](NC(C)=O)CC2,inactive,–
Nc1ccn([C@@H]2O[C@H](CO)[C@@H](O)[C@@H]2O)c(=O)n1,inactive,–
c1ccc2c(c1)-c1cccc3c1c-2cc1ccccc13,inactive,–
O=C(NO)C1(NS(=O)(=O)c2ccc(Oc3ccc(F)cc3)cc2)CCOCC1,inactive,–
CCCCC(CC)C(=O)OCCOCCOCCOC(=O)C(CC)CCCC (stereo not given),inactive,–
COCc1nnc(-c2ccc[n+]([O-])c2)n1-c1c(Cl)c(Cl)cc2[nH]c(=O)c(=O)[nH]c12,inactive,–
C[Si](C)(C)C(F)(F)C(F)(F)C(F)(F)F,inactive,–
NCC(F)(F)C(F)(F)C(F)(F)C(F)(F)F,inactive,–

SMILES,outcome,AC50
COS(C)(=O)=O,inactive,–
CCCCCCCC1CCC(=O)O1 (stereo not given),inactive,–
Cc1cccc(O)c1C,inactive,–
FC(F)(F)C(F)(F)C(F)(F)C(F)(F)C(F)(F)C(F)(F)I,inactive,–
CCCCCCCCCCCCCCCCOS(=O)(=O)O,–,9.1 µM (active)
c1ccc2ncccc2c1,inactive,–
Cc1ncc([C@@H](CCCCCCc2ccc3c(n2)NCCC3)CC(=O)O)cn1,inactive,–
NNC(=O)c1ccncc1,inactive,–
CCCCCCCCN(C)C,inactive,–
O=S(=O)(O)CCC(F)(F)C(F)(F)C(F)(F)C(F)(F)C(F)(F)C(F)(F)F,inactive,–
CCCC(CCC)C(=O)O,inactive,–
OC(CCl)CCl,inactive,–
CC(=O)c1ccccc1,inactive,–
CCCOc1ccc(S(=O)(=O)N2CCN(CC)CC2)cc1-c1nc2c(CC)n(Cc3ccccn3)nc2c(=O)[nH]1,inactive,–
FC(F)=C(F)C(F)(F)C(F)(F)C(F)(F)C(F)(F)C(F)(F)C(F)(F)F,inactive,–
Cn1cc[nH]c1=S,inactive,–
c1ccc(C(O[C@@H]2CCCN(CCc3ccc4c(c3)OCO4)C2)c2ccccc2)cc1,–,20 µM (active)
NC(=O)NN=Cc1ccc([N+](=O)[O-])o1,inactive,–
Cc1ccc(S(=O)(=O)NC(=O)NN2CCCCCC2)cc1,inactive,–
O=C(O)c1cccc(C[C@@H]2COc3ccc(OCc4nc5cc(F)ccc5s4)cc3[C@@H]2O)c1,inactive,–
